Data on nine compounds can be found in PubChem BioAssay (Tox21).

Unmarked numbers belong to inactive results. Results filed as inconclusive are left out. Activity calls are given as the source filed them. Unless noted, calls come from the whole dose curve; as a rule, active = well fitted curve in the direction sought with a large enough effect in the repeat runs; inconclusive = weak or mixed curves; inactive = no such curve, though single readings can be large; an effect the other way counts as inactive or inconclusive.

Assay [1] in a line: qHTS assay to identify small molecule antagonists of the sonic hedgehog signaling (Shh) pathway (AID 1259369; calls by dose curve; note: potency is the fitted concentration of half-maximal effect; nearly all actives have a fitted effect of over 45% in size). In short, it runs like this: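 Conditioned medium drives Shh signalling in 3T3Gli1-Luc cells; compounds in DMSO co-applied, 24hr at 37 C, then luciferase luminescence.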
In general terms: qHTS replaces the single test concentration by a dilution series.

Assay [2] is described as follows: qHTS assay to identify small molecule agonists of the estrogen receptor beta (ER-beta) signaling pathway - cell viability counter screen (AID 1259380). Note: nearly all actives have a fitted effect of over 30% in size. Note: potency is the fitted concentration of half-maximal effect. In a few lines:
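Cells used were ER-beta-UAS-bla HEK293T in medium with 2% charcoal-stripped FBS. They were treated for 16 hr at 37C. Viability came from CellTiter-Glo luminescence.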

The nature of assay [3]: qHTS assay to identify small molecule antagonists of the estrogen receptor beta (ER-beta) signaling pathway - cell viability counter screen (AID 1259382). Note: nearly all actives have a fitted effect of over 55% in size. Note: potency is the fitted concentration of half-maximal effect. In a few lines:
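Agonist-stimulated (1nM E2) ER-beta-UAS-bla HEK293T cells are incubated with library compounds for 16 hr at 37C. Cell viability is then assessed in the reporter-assay wells by adding CellTiter-Glo and reading luminescence after 30 min.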

For assay [4], the target named is Progesterone receptor (Homo sapiens) (UniProt P06401). As to the kind of experiment: qHTS assay to identify small molecule agonists of the progesterone receptor (PR) signaling pathway (AID 1346784; calls by dose curve; note: nearly all actives have a fitted effect of over 30% in size). In a few lines: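 The screen uses PR-UAS-bla HEK 293T cells in charcoal-stripped serum (2%). Compounds are applied for 16 hr at 37C after a 6 hr pre-incubation, and reporter activity is detected with a FRET beta-lactamase substrate after 2 hr at room temperature.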
Chain of Progesterone receptor (Homo sapiens) (P06401 whole entry, looked up): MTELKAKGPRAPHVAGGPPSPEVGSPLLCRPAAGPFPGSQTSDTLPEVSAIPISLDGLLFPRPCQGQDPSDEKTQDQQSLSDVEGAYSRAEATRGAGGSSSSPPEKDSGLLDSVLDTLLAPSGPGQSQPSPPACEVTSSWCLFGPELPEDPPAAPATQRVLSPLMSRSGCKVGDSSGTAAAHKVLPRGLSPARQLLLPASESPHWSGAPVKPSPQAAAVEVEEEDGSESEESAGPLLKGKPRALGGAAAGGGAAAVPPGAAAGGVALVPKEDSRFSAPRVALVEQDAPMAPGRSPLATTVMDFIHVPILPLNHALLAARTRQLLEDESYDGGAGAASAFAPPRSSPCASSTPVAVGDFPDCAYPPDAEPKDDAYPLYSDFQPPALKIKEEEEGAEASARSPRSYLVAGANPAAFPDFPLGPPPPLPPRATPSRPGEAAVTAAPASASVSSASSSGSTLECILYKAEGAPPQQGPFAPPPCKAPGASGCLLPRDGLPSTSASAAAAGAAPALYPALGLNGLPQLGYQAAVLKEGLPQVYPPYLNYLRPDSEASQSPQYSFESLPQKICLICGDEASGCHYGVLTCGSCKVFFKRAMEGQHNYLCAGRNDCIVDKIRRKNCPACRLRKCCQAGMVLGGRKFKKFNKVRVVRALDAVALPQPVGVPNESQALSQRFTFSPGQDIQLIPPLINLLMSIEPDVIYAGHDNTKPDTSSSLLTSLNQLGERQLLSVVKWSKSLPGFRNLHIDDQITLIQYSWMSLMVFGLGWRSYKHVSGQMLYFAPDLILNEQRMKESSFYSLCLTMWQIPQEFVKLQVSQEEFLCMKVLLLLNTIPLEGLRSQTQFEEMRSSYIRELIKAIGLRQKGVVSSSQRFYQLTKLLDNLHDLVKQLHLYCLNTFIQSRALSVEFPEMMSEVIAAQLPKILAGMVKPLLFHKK

Assay [5] can be described thus: qHTS assay to identify small molecule antagonists of the TGF-beta/Smad signaling pathway - cell viability counter screen (AID 1346824). Note: nearly all actives have a fitted effect of over 50% in size. In short, it runs like this:
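SBE-bla HEK 293T cells, incubated overnight, then compound plus 0.25 ng/mL TGF-beta1 (stock added) for 5 hr at 37 C. Viability was read in the same wells by CellTiter-Glo luminescence after 30 min at room temperature.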

Assay [6] can be described thus: qHTS assay to identify small molecule agonists of the TGF-beta/Smad signaling pathway - cell viability counter screen (AID 1346829). Note: top concentration of the series differs between compounds; nearly all actives have a fitted effect of over 45% in size. In short, it runs like this: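 After overnight seating at 37 C and 5% CO2, reporter cells got compounds for 5 hr and FRET substrate for 2 hr; cell viability then came from CellTiter-Glo luminescence.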
Assay [7] in a line: qHTS assay to identify small molecule agonists of the TGF-beta/Smad signaling pathway (AID 1346859; active = well fitted activation curve with a large enough effect in the signal ratio in the repeat runs, not every such curve was filed as active; the % refers to the signal ratio; note: series mostly up to about 77 µM). In a few lines:
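Dual-wavelength fluorescence (460/530 nm emission) quantified beta-lactamase expression under the Smad binding element in HEK 293T cells following 5 hr compound treatment at 37 C.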

Assay [8] addresses Thyrotropin-releasing hormone receptor (Homo sapiens) (UniProt P34981). The assay can be described thus: qHTS assay to identify small molecule antagonists of the thyrotropin-releasing hormone receptor (TRHR) signaling pathway (AID 1346877; active = well fitted inhibition curve with a large enough effect in the repeat runs, not every such curve was filed as active; note: series mostly up to about 51 µM). In short, it runs like this:
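Screening used HEK293 cells engineered with TRHR, with a brief 5 min room-temperature compound exposure preceding addition of TRH to 1 nM. The read-out was kinetic calcium-dye fluorescence, concentration-response from 15 doses in triplicate.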

Assay [9] has the same target. As to the kind of experiment: qHTS assay to identify small molecule agonists of the thyrotropin-releasing hormone receptor (TRHR) signaling pathway (AID 1346891; calls by dose curve; note: potency is the fitted concentration of half-maximal effect;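 for activation: HEK293 cells expressing TRHR with calcium dye readout; series mostly up to about 58 µM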). In short, it runs like this:
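Kinetic fluorescence (3 min, 1 s intervals) reported intracellular calcium after compound transfer onto TRHR-Hek293 cells pre-loaded with dye for 2 h at 37 °C.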

The target of assay [10] is Estrogen receptor beta (Homo sapiens) (UniProt Q92731). As to the kind of experiment: qHTS assay to identify small molecule agonists of the estrogen receptor beta (ER-beta) signaling pathway (AID 1259377; active = well fitted activation curve with a large enough effect in the signal ratio in the repeat runs, not every such curve was filed as active; the % refers to the signal ratio). In a few lines:
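Measured by fluorescence intensity from a B/G FRET beta-lactamase substrate (2 h, room temperature) in ER-beta-UAS-bla HEK293T cells treated with DMSO-dissolved compounds for 16 hr at 37C and 5% CO2.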

Assay [11] has the same target. As to the kind of experiment: qHTS assay to identify small molecule antagonists of the estrogen receptor beta (ER-beta) signaling pathway (AID 1259378; active = well fitted inhibition curve with a large enough effect in the signal ratio in the repeat runs, not every such curve was filed as active; the % refers to the signal ratio; note: potency is the fitted concentration of half-maximal effect). In a few lines: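 ER-beta-UAS-bla HEK293T cells in 2% charcoal-stripped FBS medium treated with compound plus 1nM final 17-beta-estradiol for 16 hr at 37C. Beta-lactamase reporter read by FRET substrate fluorescence after 2 hours at room temperature.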

The nature of assay [12]: qHTS assay to identify small molecule agonists of the androgen receptor (AR) signaling pathway in the presence of an antagonist - cell viability counter screen (AID 1259379).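 Note: MDA-kb2 human breast cancer cells carrying an MMTV luciferase reporter; series mostly up to about 92 µM; nearly all actives have a fitted effect of over 25% in size.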 In a few lines: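 A CellTiter-Fluor read-out measured viability of MDA-kb2 reporter cells (MMTV promoter with AR and GR response elements). Treatment: nilutamide 3.0uM final with compounds at 15 concentrations, 16 hr, 37C, 0% CO2.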

Assay [13] addresses Androgen receptor (Homo sapiens) (UniProt P10275). As to the kind of experiment: qHTS assay to identify small molecule agonists of the androgen receptor (AR) signaling pathway in the presence of an antagonist (AID 1259381; calls by dose curve; note: nearly all actives have a fitted effect of over 15% in size). In short, it runs like this:
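Using human MDA-kb2 cells with an MMTV promoter–luciferase construct (AR and GR response elements), agonist activity is scored under 3.0uM nilutamide (final) co-treatment; 16hr incubation, 37C, luminescence readout via ONE-Glo.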

The nature of assay [14]: qHTS assay to identify small molecule agonists of the estrogen receptor alpha (ER-alpha) signaling pathway in the presence of an antagonist - cell viability counter screen (AID 1259386).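 Note: series mostly up to about 92 µM; cells exposed to compounds for 22 h at 37 °C before the viability read; nearly all actives have a fitted effect of over 30% in size.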 In a few lines:
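ICI-182,780 at 10.0nM final accompanies the compound titration (15 concentrations, 22hr, 37C) on VM7Luc4E2 cells. The CellTiter-Fluor fluorescence readout runs in the same wells as the luciferase assay.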

Assay [15] has as its target Estrogen receptor (Homo sapiens) (UniProt P03372). As to the kind of experiment: qHTS assay to identify small molecule agonists of the estrogen receptor alpha (ER-alpha) signaling pathway in the presence of an antagonist (AID 1259383; calls by dose curve; note: top concentration of the series differs between compounds; nearly all actives have a fitted effect of over 15% in size). In short, it runs like this:
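Using VM7Luc4E2 cells seeded 24hr before treatment, antagonist ICI-182,780 (10.0nM final) was added, followed by compounds at 15 concentrations. Plates incubated 22hr; ONE-Glo luminescence quantified reporter activity.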

Assay [16] has as its target Thyrotropin receptor (Homo sapiens) (UniProt P16473). The assay can be described thus: qHTS assay to identify small molecule antagonists of the thyroid stimulating hormone receptor (TSHR) signaling pathway (AID 1259385; calls by dose curve; note: nearly all actives have a fitted effect of over 20% in size). In short, it runs like this:
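TSHR-HEK293 cells (800/well) plated 18 h, then compounds with Ro20-1724 and TSH at 1.5 ng/mL final, 30 min at room temperature. cAMP quantified by HTRF (cAMP-d2/anti-cAMP-cryptate, 1 h); 15 concentrations in triplicate.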

The target in assay [17] is Progesterone receptor (Homo sapiens) (UniProt P06401). The assay can be described thus: qHTS assay to identify small molecule antagonists of the progesterone receptor (PR) signaling pathway (AID 1346795; active = well fitted inhibition curve with a large enough effect in the signal ratio in the repeat runs, not every such curve was filed as active; the % refers to the signal ratio; note: potency is the fitted concentration of half-maximal effect). In a few lines:
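After 6 hr plating at 37C in 2% stripped-serum medium, PR-UAS-bla HEK293T cells got compounds, then 1 nM R5020. Sixteen hours later, LiveBLAzer substrate was applied for 2 hr at room temperature and fluorescence was recorded.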

A short description of assay [18]: qHTS assay to identify small molecule agonists or antagonists of the thyroid stimulating hormone receptor (TSHR) signaling pathway - wild type cell line counter screen (AID 1259384; calls by dose curve). In short, it runs like this: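 Wild-type Hek293 cells, 800/well, 18 h at 37C, then compound with Ro20-1724 for 30 min RT. cAMP by HTRF (cAMP-d2/anti-cAMP cryptate), 1 h RT, fluorescence read. 15 concentrations, triplicates.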

The nature of assay [19]: qHTS assay to identify small molecule agonists of the progesterone receptor (PR) signaling pathway - cell viability counter screen (AID 1346799; calls by dose curve; note: nearly all actives have a fitted effect of over 45% in size). In a few lines: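 Viability was scored by ATP luminescence (CellTiter-Glo, 30 min, room temperature) in the same wells used for the reporter readout, after 16 hr compound exposure of PR-UAS-bla HEK293T cells.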
The nature of assay [20]: qHTS assay to identify small molecule antagonists of the progesterone receptor (PR) signaling pathway - cell viability counter screen (AID 1346798). Note: series mostly up to about 92 µM; nearly all actives have a fitted effect of over 50% in size. In a few lines: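 Viability was determined by ATP-based luminescence (CellTiter-Glo) in PR-UAS-bla HEK293T cells cultured in 2% charcoal-stripped serum and incubated 16 hr with compounds under R5020 stimulation.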

Chain of Estrogen receptor beta (Homo sapiens) (Q92731 whole entry, looked up): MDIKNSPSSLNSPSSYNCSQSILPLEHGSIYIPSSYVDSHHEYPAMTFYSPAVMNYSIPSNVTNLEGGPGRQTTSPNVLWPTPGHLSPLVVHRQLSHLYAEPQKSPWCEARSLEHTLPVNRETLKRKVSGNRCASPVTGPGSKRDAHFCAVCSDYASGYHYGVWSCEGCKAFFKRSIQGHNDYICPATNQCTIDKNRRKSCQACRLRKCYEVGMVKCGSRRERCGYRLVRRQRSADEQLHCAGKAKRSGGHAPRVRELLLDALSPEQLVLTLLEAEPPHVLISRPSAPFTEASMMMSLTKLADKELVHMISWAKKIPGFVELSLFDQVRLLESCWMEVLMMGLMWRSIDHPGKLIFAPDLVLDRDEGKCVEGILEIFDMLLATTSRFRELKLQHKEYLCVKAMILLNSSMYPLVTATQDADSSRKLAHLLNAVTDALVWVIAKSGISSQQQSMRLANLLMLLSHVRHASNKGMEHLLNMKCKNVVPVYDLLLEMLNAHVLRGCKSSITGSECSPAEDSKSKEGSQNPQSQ
Chain of Androgen receptor (Homo sapiens) (P10275 whole entry, looked up): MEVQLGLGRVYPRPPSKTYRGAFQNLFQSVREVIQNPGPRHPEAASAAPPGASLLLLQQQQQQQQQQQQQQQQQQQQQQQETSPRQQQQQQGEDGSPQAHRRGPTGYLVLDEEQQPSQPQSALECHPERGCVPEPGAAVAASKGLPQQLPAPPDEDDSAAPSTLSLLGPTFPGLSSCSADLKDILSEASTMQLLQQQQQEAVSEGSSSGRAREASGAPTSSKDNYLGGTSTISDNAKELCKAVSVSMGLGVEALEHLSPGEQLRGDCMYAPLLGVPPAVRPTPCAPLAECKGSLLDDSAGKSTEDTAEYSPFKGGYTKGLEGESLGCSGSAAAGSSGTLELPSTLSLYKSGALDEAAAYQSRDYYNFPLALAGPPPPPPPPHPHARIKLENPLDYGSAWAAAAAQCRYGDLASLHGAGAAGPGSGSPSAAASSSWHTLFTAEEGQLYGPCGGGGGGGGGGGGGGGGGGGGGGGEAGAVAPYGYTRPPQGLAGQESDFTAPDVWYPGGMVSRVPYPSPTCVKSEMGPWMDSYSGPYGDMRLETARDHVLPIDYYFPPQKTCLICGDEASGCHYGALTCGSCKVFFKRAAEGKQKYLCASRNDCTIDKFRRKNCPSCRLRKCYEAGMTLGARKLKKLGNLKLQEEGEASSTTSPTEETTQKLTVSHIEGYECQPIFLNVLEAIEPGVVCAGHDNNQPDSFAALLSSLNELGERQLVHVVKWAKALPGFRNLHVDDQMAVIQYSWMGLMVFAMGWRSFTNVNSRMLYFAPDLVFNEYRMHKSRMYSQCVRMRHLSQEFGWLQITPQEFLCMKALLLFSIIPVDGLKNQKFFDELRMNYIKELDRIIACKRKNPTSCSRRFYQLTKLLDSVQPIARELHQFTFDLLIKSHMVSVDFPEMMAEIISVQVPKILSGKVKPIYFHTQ
Chain of Thyrotropin receptor (Homo sapiens) (P16473 whole entry, looked up): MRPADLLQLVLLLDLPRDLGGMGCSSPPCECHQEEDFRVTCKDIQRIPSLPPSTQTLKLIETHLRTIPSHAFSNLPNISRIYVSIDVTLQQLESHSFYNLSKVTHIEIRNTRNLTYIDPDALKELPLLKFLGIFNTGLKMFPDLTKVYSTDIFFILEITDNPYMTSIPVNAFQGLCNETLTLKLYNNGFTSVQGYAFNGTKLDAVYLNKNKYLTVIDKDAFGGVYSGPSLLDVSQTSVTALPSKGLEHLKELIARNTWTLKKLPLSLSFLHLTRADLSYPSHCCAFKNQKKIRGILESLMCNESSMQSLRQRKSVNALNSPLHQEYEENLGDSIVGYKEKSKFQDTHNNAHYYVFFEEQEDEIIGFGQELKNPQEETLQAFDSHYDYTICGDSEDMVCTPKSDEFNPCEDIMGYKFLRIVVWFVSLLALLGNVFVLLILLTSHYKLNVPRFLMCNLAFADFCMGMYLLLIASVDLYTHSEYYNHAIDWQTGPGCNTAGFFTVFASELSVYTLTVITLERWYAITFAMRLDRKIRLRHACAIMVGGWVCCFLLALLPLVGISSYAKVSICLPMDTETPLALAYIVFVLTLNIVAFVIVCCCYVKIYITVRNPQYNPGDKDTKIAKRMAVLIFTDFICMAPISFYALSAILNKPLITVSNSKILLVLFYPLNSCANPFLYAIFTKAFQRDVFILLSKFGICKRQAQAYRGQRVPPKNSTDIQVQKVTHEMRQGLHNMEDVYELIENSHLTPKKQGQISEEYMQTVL
Chain of Estrogen receptor (Homo sapiens) (P03372 whole entry, looked up): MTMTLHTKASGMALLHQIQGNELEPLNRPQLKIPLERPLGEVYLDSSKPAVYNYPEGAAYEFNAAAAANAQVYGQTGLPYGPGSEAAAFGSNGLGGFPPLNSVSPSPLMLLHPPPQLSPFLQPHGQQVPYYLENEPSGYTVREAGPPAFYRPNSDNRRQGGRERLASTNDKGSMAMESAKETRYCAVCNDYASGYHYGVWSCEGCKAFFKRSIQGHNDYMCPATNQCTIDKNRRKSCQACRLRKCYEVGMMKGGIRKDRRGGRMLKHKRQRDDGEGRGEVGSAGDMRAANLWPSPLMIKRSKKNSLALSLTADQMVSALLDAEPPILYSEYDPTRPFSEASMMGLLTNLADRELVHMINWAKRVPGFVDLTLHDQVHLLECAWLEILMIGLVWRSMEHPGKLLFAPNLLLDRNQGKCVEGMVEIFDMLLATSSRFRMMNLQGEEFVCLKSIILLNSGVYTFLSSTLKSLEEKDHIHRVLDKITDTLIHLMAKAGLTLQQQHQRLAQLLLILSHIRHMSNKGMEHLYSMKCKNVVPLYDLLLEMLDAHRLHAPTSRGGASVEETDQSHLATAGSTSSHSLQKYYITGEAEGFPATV
Chain of Thyrotropin-releasing hormone receptor (Homo sapiens) (P34981 whole entry, looked up): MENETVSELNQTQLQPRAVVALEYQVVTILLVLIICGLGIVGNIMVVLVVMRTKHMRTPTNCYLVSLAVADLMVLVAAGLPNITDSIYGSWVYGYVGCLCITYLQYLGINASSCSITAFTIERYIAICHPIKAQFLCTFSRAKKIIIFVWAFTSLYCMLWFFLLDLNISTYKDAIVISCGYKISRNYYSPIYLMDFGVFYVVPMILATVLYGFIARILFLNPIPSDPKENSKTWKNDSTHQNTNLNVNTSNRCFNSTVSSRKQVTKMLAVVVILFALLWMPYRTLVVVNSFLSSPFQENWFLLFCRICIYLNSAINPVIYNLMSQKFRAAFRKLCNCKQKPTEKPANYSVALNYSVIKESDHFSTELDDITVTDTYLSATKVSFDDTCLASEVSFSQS

As to `CN(C)CCCN1c2ccccc2Sc2ccccc21`, the Potency in assay [1] is 11.9 µM (active); in assay [2] it was 21.1 µM (active); in assay [3], 26.6 µM (active). In addition, the Potency entry in assay [4], in [5], in assay [7] and in assay [9] was “inactive” each time. Also, the result in [6] and in assay [8] was inactive.

For `Cc1cc(N)c2cc(NC(=O)Nc3ccc4nc(C)cc(N)c4c3)ccc2n1`, the Potency result in [10], in assay [11], in assay [12], in assay [2], in [13] and in assay [3] was “inactive” in each case. Also, the Potency result in assay [14], in [4], in assay [5] and in assay [9] was “inactive” throughout. The compound was classed as inactive in assay [6] and in assay [8].

For the compound `C=C1C(=C/C=C2\CCC[C@]3(C)[C@@H]([C@H](C)/C=C/[C@@H](O)C4CC4)CC[C@@H]23)C[C@@H](O)C[C@@H]1O`, the Potency in [1] is 0.0007 µM (active); in assay [2] it was 26.6 µM (active); in assay [17], 11.9 µM (active). Besides, the Potency entry in assay [13], in assay [15], in assay [16], in assay [4], in assay [5] and in [7] was “inactive” throughout. For the same compound, in [6], the compound was classed as inactive.

For `NCC(=O)CCC(=O)O`, the Potency result in [10], in assay [12], in assay [2], in [3], in assay [15] and in assay [18] was “inactive” in each case. Also, the Potency entry in [16], in [14], in assay [4], in assay [17], in [19] and in assay [5] was “inactive” each time. Also, the Potency result in [7] was “inactive”. In assay [6], the result was inactive.

With `O=P(O)(OCc1ccccc1)OCc1ccccc1`, the Potency entry in assay [10], in assay [11], in [12], in assay [2], in assay [15] and in [16] was “inactive” each time. Moreover, the Potency entry in assay [14], in assay [4], in [20], in assay [19] and in assay [7] was “inactive” each time. Moreover, the call in assay [6] was inactive.

Consider `O=C1OC(CN2CCOCC2)CN1/N=C/c1ccc([N+](=O)[O-])o1` (stereo not given), for which the Potency result in assay [10], in assay [11], in assay [2], in assay [13], in assay [15] and in [16] was “inactive” throughout. The Potency result in [4], in assay [17], in assay [19], in [5] and in [7] was “inactive” in each case. For the same compound, the compound was called inactive in [6].

With `CCCCC`, the Potency result in assay [10], in [11], in [12], in assay [2], in assay [3] and in [18] was “inactive” each time. Besides, the Potency entry in assay [16], in assay [14], in [4], in [17], in [20] and in [19] was “inactive” each time. Moreover, the Potency result in [5] and in [7] was “inactive” each time. Moreover, the compound was classed as inactive in assay [6]. Besides, the Potency in assay [9] was 27.1 µM (active).

Take `c1ccc(CNCCNCc2ccccc2)cc1`: the Potency entry in [10], in assay [12], in [2], in [3], in assay [15] and in assay [18] was “inactive” in each case. Further, the Potency entry in [16], in assay [14], in assay [4], in assay [17], in assay [20] and in assay [19] was “inactive” in each case. Further, the Potency result in [5], in assay [7] and in assay [9] was “inactive” in each case. The Potency in [11] is 10.6 µM (active). The compound was called inactive in [6] and in assay [8].

Consider `CC(C)C[C@H]1C(=O)N2CCC[C@H]2[C@]2(O)O[C@](NC(=O)[C@@H]3C=C4c5cccc6[nH]c(Br)c(c56)C[C@H]4N(C)C3)(C(C)C)C(=O)N12`, for which the Potency in assay [1] was 5.19 µM (active). Also, the Potency result in assay [2], in assay [3], in assay [18], in [16], in assay [4] and in [17] was “inactive” each time. Besides, the Potency result in assay [5], in [7] and in [9] was “inactive” throughout. Moreover, the compound was called inactive in [6] and in [8].
